The list is not random: actives were taken first. Their share in the collection is about 3.4%.
Giardia FBPA inh: Giardia lamblia aldolase inhibition | A8B2U2 | purified Giardia FBPA | Potency, µM (highest dose often 59.6 µM), without a hit: at the top dose activity, negative = inhibition, actives largely listed as inhibitors | 290,000 tested, 0.71% active | AID 2451; note: nearly all actives have a fitted effect of over 55% in size
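Giardia FBPA (40 nM reagent) was preincubated 10 min at RT with compound (up to 57.5 uM final), then substrate plus GAPDH/TPI/NAD/arsenate coupling system with diaphorase/resazurin was added; resorufin fluorescence (525/598 nm) was read after 20 min.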
Sm TGR inh: inhibitors of Schistosoma mansoni thioredoxin glutathione reductase | 360,000 tested, 3% active | AID 485364 | Q962Y6 | Potency, µM (series often up to 114 µM), for the others: at the top dose activity change, negative = inhibition, usual class: inhibitors | purified TGR, DTNB reduction, TNB absorbance 405 nm; note: nearly all actives have a fitted effect of over 60% in size
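First, TGR (20 nM dispensed) and NADPH were mixed with compound. Second, a 15 min room-temperature incubation followed. Third, further NADPH and then DTNB were added to start the reaction. Finally, TNB absorbance was monitored kinetically.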
RE007 growth inh: less growth of the S. pombe RE007 Vpr strain; S. pombe RE007 Vpr strain, BacTiter-Glo ATP luminescence, 24 h; Potency, µM (doses to about 92.2 µM), without a hit: at the highest dose activity change, negative = less growth, actives largely listed as inhibitors; 360,000 tested, 0.21% active; AID 651644; active = well fitted falling curve with a large enough effect; inconclusive = small, poorly fitted or top-dose-only effect; inactive = no such curve, though single readings can be large or run the other way; note: nearly all actives have a fitted effect of over 50% in size
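Fission yeast RE007 carrying one integrated HIV-1 vpr copy, seeded at OD 0.01 in PMG+AL medium with 23 nL pinned compound. Grown 24 h at 30 degrees; viability read by BacTiter-Glo luminescence after 5 min.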
AmpC no deterg: AmpC beta-lactamase inhibition without detergent | AmpC nitrocefin hydrolysis, absorbance 480 nm, 0.0001% Triton | AID 485341 | 330,000 tested, 0.52% active | Potency, µM (highest dose often 57.1 µM), for the others: at the highest dose activity change, negative = inhibition, usual class: inhibitors;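 note: plate controls were no compound for no effect and no enzyme for full effect; nearly all actives have a fitted effect of over 20% in size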
Target sequence (P00811 whole entry, looked up): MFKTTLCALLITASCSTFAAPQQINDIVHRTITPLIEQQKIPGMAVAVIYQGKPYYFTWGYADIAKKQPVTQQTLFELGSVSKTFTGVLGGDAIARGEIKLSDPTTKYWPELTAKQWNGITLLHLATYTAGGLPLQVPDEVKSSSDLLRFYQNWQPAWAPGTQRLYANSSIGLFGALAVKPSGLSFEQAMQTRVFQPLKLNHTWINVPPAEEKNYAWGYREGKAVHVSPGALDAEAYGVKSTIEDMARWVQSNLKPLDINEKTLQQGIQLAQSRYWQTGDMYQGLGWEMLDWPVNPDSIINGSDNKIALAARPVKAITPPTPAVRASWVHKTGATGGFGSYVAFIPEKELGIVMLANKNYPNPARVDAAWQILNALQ
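AmpC (5.3 nM in the dispensed reagent) in 20 mM phosphate pH 7.0 with 0.01% (detergent screen) or 0.0001% Triton X-100 was preincubated with compounds for 15 min at room temperature. Nitrocefin was then added from an 800 uM solution, and hydrolysis was followed at 480 nm.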
AmpC inh detg: inhibitors of E. coli AmpC beta-lactamase with detergent. P00811. AmpC hydrolysis of nitrocefin, absorbance 480 nm, 0.01% Triton. Potency, µM (highest dose often 114 µM), for inactives: at the highest dose activity change, negative = inhibition, most hits filed as inhibitors. 370,000 tested, 0.041% active;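 note: 0% = no-compound wells and -100% = no-enzyme wells; nearly all actives have a fitted effect of over 25% in size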
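AmpC (5.3 nM in the dispensed reagent) in 20 mM phosphate pH 7.0 with 0.01% (detergent screen) or 0.0001% Triton X-100 was preincubated with compounds for 15 min at room temperature. Nitrocefin was then added from an 800 uM solution, and hydrolysis was followed at 480 nm.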
Starred values were filed as active, the others as inactive; ? = inconclusive; / = no result shown; [ ] = another dose, or the depositor's remark. Unless noted, calls come from the whole dose curve; as a rule, active = well fitted curve in the direction sought with a large enough effect; inconclusive = small, poorly fitted or top-dose-only effect, or another doubt; inactive = no such curve, though single readings can be large; an effect the other way counts as inactive or inconclusive. Unless noted, % is set by controls: 0 for no effect and ±100 for the full control effect; potency is the fitted concentration of half-maximal effect.

SMILES	Giardia FBPA inh	Sm TGR inh	RE007 growth inh	AmpC no deterg	AmpC inh detg
CC1(C)Cc2c(c(-c3ccco3)nc3sc4c(NCCN5CCOCC5)ncnc4c23)CO1	-2%	40µM*	-3%	47%	-10%
COc1cc2c(cc1OC)C1O[C@](c3ccsc3)(C2)Oc2cc(-c3ccccc3)oc(=O)c21	7%[12.9 µM]	7.1µM*	/	-27%[11.4 µM]	-8%[22.9 µM]
O=C(NCc1ccncc1)Nc1ccccc1F	3%	/	12%	1%	2%
CC(=O)N1CCN(S(=O)(=O)c2cccc(C(=O)Nc3nccs3)c2)CC1	3%	16%	7%	-9%	-5%
COC(=O)[C@@]1(Cc2ccc(OC)cc2)[C@H]2c3cc(C(=O)N4CCCC4)n(CCCNc4ncc(C(F)(F)F)cc4Cl)c3C[C@H]2CN1C(=O)c1ccccc1	-8%	/	/	/	/
O=C(NC1CCCC1)c1ccc(Cl)s1	/	0%	-15%	-21%	-6%
COc1ccc2c(Cl)c(C(=O)NCCc3ccc(S(N)(=O)=O)cc3)sc2c1	8%	6%	-13%	-22%	-12%
Oc1ccc2ccccc2c1CN1CCN(c2ccccc2F)CC1	-12%	11µM*	3%	-28%	-8%
CCc1ccc(NC(=O)Cn2nnc(C(=O)Nc3ccc(F)cc3)c2N)cc1	/	4%	/	/	15%
Cc1oc(=O)c(NC(=O)c2ccc(Cl)cc2)cc1C(=O)c1ccccc1	-27%	4µM*	28µM*	-58%	-14%
Cc1cc(C(F)F)nn1CC(=O)NC1C(=O)N2C(C(=O)O)=C(CSc3nnnn3C)CSC12 (centres undefined)	?	14µM*	-2%	-23%	5%
Cc1cc(C)c(C(=O)CC(=O)c2cccnc2)c(C)c1	/	/	-6%	/	/
O=C(CSc1ccc(-c2ccco2)nn1)NCc1ccc(F)cc1	4%	35µM*	-15%	-21%	-4%
Cc1ccc2[nH]c(=O)c(CN(Cc3nnnn3C3CCCC3)C3CCCCC3)cc2c1	0%	0%	10%	-20%	-16%
CC(C)CCC1(CCc2ccncc2)C(=O)NC(=O)NC1=O	1%	5%	6%	0%	2%
CCCc1cc(C(=O)N2CCCC(Cc3ccccc3C)(C(=O)OCC)C2)no1 (centres undefined)	-5%	0%	4%	77%	-1%
Cc1ccc(NC(=O)CN2CCOCC2)cc1Cl	8%	-16%	8%	-6%	-12%
COc1cc(OC)cc(C(=O)NC(=S)NCCc2ccccc2)c1	-5%	10µM*	-15%	-4%	5%
Cc1nn(CC(=O)Nc2ccc3c(c2)nc2n3CCN(C3CCCCC3)C2)c(=O)c2ccccc12	-21%	18µM*	-8%	54%	-8%
CC(/C=N/NC(=O)c1cccnc1)=C\c1ccco1	?	50µM*	8%	-11%	?
CC1CCN(c2nc(Cl)nc(Nc3ccc([N+](=O)[O-])cc3)n2)CC1	0%	0%	5%	10µM*	?
CCCSc1nnc(NC(=O)CSc2sc3c(O)cc(=O)[nH]c3c2C#N)s1	?	40µM*	-11%	-41%	1%
O=C(CN1C(=O)NC2(CCCC2)C1=O)Oc1ccc2ccc(=O)oc2c1	/	56µM*	-14%	-20%	-14%
CCOc1ccc(CCN2C(=O)C3C4C=CC(C4)C3C2=O)cc1OCC (centres undefined)	-2%	5%	13%	?	-4%
CCOc1ccc(NC(=O)CSc2nncc(=O)n2N)cc1	-4%	-3%	-7%	2%	2%
O=S(=O)(c1ccc(Br)cc1)c1nc(-c2ccco2)oc1NCCCn1ccnc1	/	22µM*	7%	121%	-1%

From PubChem
